The values that follow come from PubChem BioAssay (NCATS).

Results filed as inconclusive are left out. Entries that show only a call come without a potency. Calls of active or inactive are those of the source. Calls come from the whole dose curve; as a rule, active = well fitted curve in the direction sought with a large enough effect; inconclusive = small, poorly fitted or top-dose-only effect, or another doubt; inactive = no such curve, though single readings can be large; an effect the other way counts as inactive or inconclusive.

Experiment [1] deals with Tyrosine-protein kinase Yes (Homo sapiens) (UniProt P07947). As to the kind of experiment: qHTS for small molecule inhibitors of Yes1 kinase: Primary Screen (AID 686947). Note: nearly all actives have a fitted effect of over 60% in size. Note: potency is the fitted concentration of half-maximal effect. In outline: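 Yes1 (4 nM) preincubated 20 min with compound, then 60 min room-temperature reaction with 0.1 mM ATP and 0.3 mg/mL poly(E4Y) in pH 7.5 Tris, 10 mM MgCl2. ADP measured by ADP-Glo luminescence, normalised to enzyme/no-enzyme controls.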

Experiment [2] in a line: qHTS for small molecule inhibitors of Yes1 kinase: Counter Assay (AID 686950).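 Note: no kinase present so only ADP-Glo detection of a fixed ADP amount is tested; luminescence from ADP-Glo reporting ADP in a fixed ATP and ADP mixture; series mostly up to about 77 µM.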 The gist of the method: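 Enzyme-free ADP-Glo interference check: compounds were preincubated 20 min in buffer, then an ATP/ADP mix (0.08 mM ATP, 0.02 mM ADP final) was added for 60 min at room temperature before two-step ADP-Glo luminescence detection.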
Background: qHTS replaces the single test concentration by a dilution series.

Tyrosine-protein kinase Yes (Homo sapiens), sequence (P07947 whole entry, looked up): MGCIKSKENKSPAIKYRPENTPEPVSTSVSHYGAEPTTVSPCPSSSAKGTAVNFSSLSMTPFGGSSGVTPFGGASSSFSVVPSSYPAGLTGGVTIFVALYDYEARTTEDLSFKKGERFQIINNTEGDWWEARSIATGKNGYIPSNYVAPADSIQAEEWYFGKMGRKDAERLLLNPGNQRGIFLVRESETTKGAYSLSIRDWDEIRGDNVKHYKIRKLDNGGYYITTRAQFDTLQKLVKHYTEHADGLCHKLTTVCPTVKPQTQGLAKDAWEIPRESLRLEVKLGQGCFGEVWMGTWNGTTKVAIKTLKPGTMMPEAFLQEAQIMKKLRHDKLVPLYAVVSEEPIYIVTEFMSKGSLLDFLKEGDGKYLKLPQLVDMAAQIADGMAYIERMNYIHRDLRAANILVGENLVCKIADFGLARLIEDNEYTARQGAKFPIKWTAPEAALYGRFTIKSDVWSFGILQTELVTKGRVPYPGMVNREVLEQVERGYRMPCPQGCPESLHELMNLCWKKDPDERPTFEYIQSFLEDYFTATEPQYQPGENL

With `CCc1ccc(Oc2nccc(-c3c(-c4ccc(F)cc4)ncn3C3CCNCC3)n2)cc1`, the Potency entry in experiment [1] is “inactive”. In addition, the compound was classed as inactive in experiment [2]. With `CS(=O)(=O)CCNCc1ccc(-c2ccc3ncnc(Nc4ccc(OCc5ccccc5)c(Cl)c4)c3c2)o1`, the Potency in experiment [1] was 0.923 µM (active). Moreover, the call in experiment [2] was inactive. The matching figures for `CN(c1ccc(NC(=O)Nc2c(Cl)cccc2Cl)cc1)c1ccnc(Nc2cccc(CS(C)(=O)=O)c2)n1`: 1.46 µM (active) and “inactive”.

Turning to `Fc1ccc(-c2ncn(C3CCNCC3)c2-c2ccnc(Oc3ccccc3)n2)cc1`, in experiment [1], the Potency was 11.6 µM (active). The call in experiment [2] was inactive.

For the compound `COC(=O)Nc1nc2ccc(Oc3cccc(NC(=O)Nc4cc(C(F)(F)F)ccc4F)c3)cc2[nH]1`, the Potency in experiment [1] was 11.6 µM (active). For the same compound, the result in experiment [2] was inactive.

Regarding `COc1ccc2cc(-c3c(-c4ccncc4)nc(-c4ccc(S(C)=O)cc4C)n3C)ccc2c1` (centres undefined), in experiment [1], the Potency was 1.64 µM (active). The result in experiment [2] was inactive. The matching figures for `CNC(=O)c1cncc(C=Cc2c(Cl)cccc2Cl)c1`: 0.823 µM (active) and “inactive”. For `O=C(Nc1ccc(Oc2ccc3nc(NC(=O)c4ccco4)[nH]c3c2)cc1)Nc1cc(C(F)(F)F)ccc1F`, in that order: 4.12 µM (active) and “inactive”. On to `NS(=O)(=O)c1cccc(-c2ccc3c(NC(=O)C4CC4)n[nH]c3c2)c1`, for which the Potency in experiment [1] was 4.12 µM (active). Besides, the outcome in experiment [2] was inactive. With `COc1ccc(-c2nn3ncccc3c2-c2ccnc(Nc3cccc(C(F)(F)F)c3)n2)cc1`, the Potency in experiment [1] was 0.582 µM (active). Besides, the compound was called inactive in experiment [2]. For `FC(F)(F)CNc1nccc(-c2cnn3ncccc23)n1`, the Potency result in experiment [1] is “inactive”. Further, in experiment [2], the outcome was inactive. In the case of `NC(=O)c1cccc(Nc2nccc(Nc3cccc(F)c3)n2)c1`, in experiment [1], the Potency is 1.16 µM (active). Moreover, the call in experiment [2] was inactive. For `Cc1cc(Cl)cc2c(N=Nc3ccc(S(N)(=O)=O)cc3)c(O)[nH]c12`, in that order: 10.4 µM (active) and “inactive”.

As for `N#Cc1ccc(Oc2nccc(-c3c(-c4ccc(F)cc4)ncn3C3CCNCC3)n2)cc1`, the Potency entry in experiment [1] is “inactive”. The outcome in experiment [2] was inactive.

Take `C#Cc1cccc(Nc2ncnc3ccc(OCCCCNCCS(C)(=O)=O)cc23)c1`: the Potency in experiment [1] was 7.33 µM (active). Also, the result in experiment [2] was inactive.

`CS(=O)(=O)CCNCc1ccc(-c2ccc3ncnc(Nc4ccc(OCc5cccc(F)c5)c(C(F)(F)F)c4)c3c2)o1`: the Potency entry in experiment [1] is “inactive”. The result in experiment [2] was inactive. On to `c1ccc(COc2ccc(Nc3ncnc4ccc(-c5ccco5)cc34)cc2)cc1`, for which the Potency in experiment [1] is 3.68 µM (active). In experiment [2], the compound was called inactive. As to `NC(=O)c1ccc2c(-c3ccnc(NCCCO)n3)c(-c3ccc(F)cc3)nn2c1`, the Potency in experiment [1] is 6.54 µM (active). For the same compound, in experiment [2], the compound was classed as inactive. With `NS(=O)(=O)c1ccc(N=Nc2c(O)[nH]c3ccc(-c4cnco4)cc23)cc1`, in experiment [1], the Potency entry was “inactive”. Moreover, the call in experiment [2] was inactive.

In the case of `NS(=O)(=O)c1ccc(N=Nc2c(O)[nH]c3cccc(CCc4ccncc4)c23)cc1`, the Potency entry in experiment [1] is “inactive”. Also, in experiment [2], the outcome was inactive. In the case of `COc1ccc(C2=C(N3CCc4ccccc43)C(=O)NC2=O)cc1`, the compound was called inactive in experiment [2].

For the compound `CN(C)CCNC(=O)Nc1ccc(N(C)c2ccnc(Nc3ccc(CS(C)(=O)=O)cc3)n2)cc1`, in experiment [1], the Potency was 7.33 µM (active). Moreover, the compound was called inactive in experiment [2]. In the case of `Cc1cccc(Oc2nccc(-c3c(-c4ccc(F)cc4)ncn3C3CCNCC3)n2)c1C`, in experiment [2], the result was inactive. On the same count and under the same terms, for `COc1cc2ncn(-c3cc(OCc4cccs4)c(C(N)=O)s3)c2cc1OC` the value was “inactive”. As for `COc1cc2ncn(-c3cc(OCc4ccccc4Cl)c(C(N)=O)s3)c2cc1OC`, the Potency in experiment [1] was 5.19 µM (active). For the same compound, in experiment [2], the result was inactive.

`ON=C1CCc2cc(-c3nc(C4CCNCC4)[nH]c3-c3ccncc3)ccc21`: in experiment [1], the Potency entry was “inactive”. For the same compound, the compound was called inactive in experiment [2].

For `CCc1cccc(CC)c1C=Cc1cncc(C(=O)NC)c1`, the call in experiment [2] was inactive. Take `Cc1nnc(-c2ccc(C)c(-c3ccc(C(=O)Nc4cccc(C#N)c4)cc3)c2)o1`: the outcome in experiment [2] was inactive. Regarding `Oc1cccc(-c2nc(-c3ccccc3)[nH]c2-c2ccncc2)c1`, the Potency in experiment [1] was 0.923 µM (active). Moreover, the compound was classed as inactive in experiment [2].

On to `CCS(=O)(=O)c1ccc(OC)c(Nc2ncc(-c3ccccc3Cl)o2)c1`, for which the call in experiment [2] was inactive. Take `COc1cccc(-n2nc(C)c3c(NN=C(C)c4ccncc4)ncnc32)c1`: in experiment [2], the outcome was inactive. On to `COc1cc(C)c(NC(=O)CN(C)C)cc1Nc1nc(Nc2cccc(F)c2C(N)=O)c2cc[nH]c2n1`, for which, in experiment [1], the Potency entry is “inactive”. Besides, in experiment [2], the result was inactive.

For `CCn1c(-c2nonc2N)nc2c(C#CC(C)(C)O)nc(OCCNC)cc21`, the Potency in experiment [1] was 8.23 µM (active). In addition, the outcome in experiment [2] was inactive. For `NC(=O)c1cccc(Nc2nccc(Nc3cccc4[nH]ncc34)n2)c1`, in experiment [2], the outcome was inactive. The same measure, in the same setting: for `Cc1ccc2[nH]c(O)c(N=Nc3ccc(S(N)(=O)=O)cc3)c2c1` the value was “inactive”. For the compound `CCn1cc(-c2ccnc3[nH]ccc23)c(-c2cccc(NC(=O)Nc3ccc(OCc4ccccc4)cc3)c2)n1`, the Potency in experiment [1] is 9.23 µM (active). Moreover, the outcome in experiment [2] was inactive. Regarding `Cc1c2ccc(N(C)c3ccnc(Nc4cccc(S(N)(=O)=O)c4)n3)cc2nn1C`, the Potency in experiment [1] is 0.519 µM (active). The compound was classed as inactive in experiment [2]. The matching figures for `Fc1ccc(-c2ncn(C3CCNCC3)c2-c2ccnc(Oc3cccc(C(F)(F)F)c3)n2)cc1`: “inactive” and “inactive”. Regarding `NS(=O)(=O)c1ccc(-c2cc3ccncc3cc2OCc2ccccc2)cc1`, the compound was called inactive in experiment [2]. Still for that read-out and setting: as for `CCc1nccc2c1nc(-c1nonc1N)n2CC`, the entry is “inactive”. Same read-out and setting: for `CCOc1ccc2c(-c3ccnc(Nc4cc(OC)cc(C(F)(F)F)c4)n3)cnn2n1` the value was “inactive”. With `COc1cccc(-c2c[nH]c3c(NN=Cc4ccncc4)ncnc23)c1`, in experiment [1], the Potency is 0.164 µM (active). For the same compound, the compound was called inactive in experiment [2]. With `COc1cc(N2CCN(C(C)C)CC2)ccc1Nc1nc(Nc2ccc(F)cc2C(N)=O)c2cc[nH]c2n1`, the call in experiment [2] was inactive. Turning to `O=C(Nc1n[nH]c2cc(-c3ccc(F)cc3)ccc12)C1CC1`, the call in experiment [2] was inactive.
